From PubChem BioAssay
The source made the active and inactive calls. Unless noted, the rule behind the calls is not given here.

What was measured:
[1] = system: Wnt5a (protein binding on small-molecule microarray); assay: small molecules binding Wnt5a protein – biophysical, small-molecule microarray, 635/667 nm fluorescence, primary screen (AID 1142); conditions: 635 nm fluorescence, higher = more signal;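 note: fluorescence read at 667 nm with signal to noise per printed feature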
[2] = ATP-based viability of Huh7 replicon cells – cell-based, CellTiter-Glo luminescence, basal, 48 h, cytotoxicity control for HCV replication inhibitor project, primary screen (AID 1143); conditions: higher = more signal, called active from +8 up or from −8 down;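 note: Huh7 hepatoma cells carrying a hepatitis C replication reporter with no stimulus; test concentration not given here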
[3] = Pseudomonas biofilm growth suppression – PAO1 strain, BacTiter-Glo luminescence, LB-PBS, primary screen (AID 1144); conditions: P. aeruginosa PAO1 biofilm, 12 h, higher = more signal
[4] = basal CRE-LacZ reporter activity in PC12 – cell-based, unstimulated, primary screen (AID 1145); conditions: no forskolin, luminescence, 4.5 h, higher = more signal, called active from +8 up or from −8 down
[5] = forskolin-driven CRE-LacZ activity in PC12 – cell-based, CRE-LacZ reporter, forskolin-stimulated, primary screen (AID 1146); conditions: luminescence, 4.5 h, higher = more signal, called active from +8 up or from −8 down;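 note: PC12 cells with 6xCRE LacZ reporter stimulated by forskolin 10 µM; beta-galactosidase reporter signal reflecting CREB driven transcription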
[6] = molecular target: Streptavidin (Streptomyces avidinii) (UniProt P22629); assay: compounds binding control protein streptavidin – biophysical, small-molecule microarray, 635/667 nm fluorescence, artefact control for SMM compound annotation, primary screen (AID 1147); conditions: higher = more signal;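 note: signal reflects streptavidin binding to arrayed compounds as a control protein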
Streptavidin (Streptomyces avidinii), sequence (P22629 whole entry, looked up): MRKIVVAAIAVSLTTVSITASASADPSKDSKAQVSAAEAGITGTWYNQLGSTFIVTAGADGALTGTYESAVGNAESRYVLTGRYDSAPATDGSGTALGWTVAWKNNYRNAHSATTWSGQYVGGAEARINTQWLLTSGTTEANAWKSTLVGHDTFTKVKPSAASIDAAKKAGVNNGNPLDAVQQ

[7] = probe aInhba binding on compound microarray – biochemical, small-molecule microarray, 635/667 nm fluorescence, primary screen (AID 1148); conditions: higher = more signal;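 note: score merges 667nm spot fluorescence with signal-to-noise for antibody binding to printed compounds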
[8] = molecular target: Torsin-1A (Homo sapiens) (UniProt O14656); assay: TOR1A wild-type binding on microarray – cell lysate, small-molecule microarray, lysate, 635/667 nm, primary screen (AID 1149); conditions: COS7 hTOR1A-WT lysate, 635 nm fluorescence, higher = more signal
Torsin-1A (Homo sapiens), sequence (O14656 whole entry, looked up): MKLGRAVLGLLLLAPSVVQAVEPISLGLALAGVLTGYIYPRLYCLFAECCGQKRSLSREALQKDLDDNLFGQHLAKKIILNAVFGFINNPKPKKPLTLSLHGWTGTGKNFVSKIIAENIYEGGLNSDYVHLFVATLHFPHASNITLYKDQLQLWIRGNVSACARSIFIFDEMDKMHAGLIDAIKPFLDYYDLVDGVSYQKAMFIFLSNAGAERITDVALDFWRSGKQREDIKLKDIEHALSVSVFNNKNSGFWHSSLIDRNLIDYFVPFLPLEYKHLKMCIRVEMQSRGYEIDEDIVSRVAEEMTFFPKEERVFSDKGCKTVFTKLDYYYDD

[9] = molecular target: Torsin-1A (Homo sapiens) (UniProt O14656); assay: torsin A mutant lysate binding on microarrays – cell lysate, small-molecule microarray, COS7 lysate, 635/667 nm fluorescence, primary screen (AID 1150); conditions: COS7 hTOR1A mutant lysate, 635 nm fluorescence, higher = more signal;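 note: score pools 667 nm emission and signal to noise measuring lysate protein binding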
[10] = system: Sonic hedgehog protein (Shh); assay: Sonic hedgehog microarray binding compounds – biochemical, small-molecule microarray, 635/667 nm fluorescence, primary screen (AID 1151); conditions: 635 nm fluorescence, higher = more signal;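 note: Shh protein binding to compounds spotted on small-molecule microarray slides; score combines spot fluorescence intensity with signal-to-noise across triplicate slides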
[11] = optical density shifts of acrAB sulA E. coli – strain DRC41, OD650, 48 h, E. coli filamentation inducer project, primary screen (AID 1152); conditions: higher = more signal, called active from +8 up or from −8 down;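 note: E. coli MC1000 strain DRC41 lacking acrAB efflux pump and sulA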
[12] = probe aLefty1 binding on compound microarray – biochemical, small-molecule microarray, 635/667 nm fluorescence, primary screen (AID 1153); conditions: higher = more signal;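 note: score merges spot fluorescence with signal-to-noise ratio from the scanned slide images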
[13] = plasmodial surface anion channel blockers, osmotic lysis – cell-based, P. falciparum Indochina, OD700, 1 h, primary screen (AID 1154); conditions: P. falciparum Indochina infected RBC osmotic lysis, higher = more signal, called active from +8 up or from −8 down
[14] = plasmodial surface anion channel blockers, osmotic lysis – cell-based, P. falciparum Indochina, OD700, 2 h, primary screen (AID 1155);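 note: lysis reports solute entry through the parasite surface anion channel PSAC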; conditions: P. falciparum Indochina infected erythrocytes, higher = more signal, called active from +8 up or from −8 down
[15] = changes in parasitized red cell lysis, either direction – P. falciparum Indochina, OD700, 3 h, PSAC antagonist project, primary screen (AID 1156); conditions: P. falciparum-infected erythrocytes, osmotic lysis, higher = more signal, called active from +8 up or from −8 down
[16] = plasmodial surface anion channel blockers, osmotic lysis – cell-based, P. falciparum Indochina, OD700, 18 h, primary screen (AID 1157); conditions: P. falciparum Indochina infected erythrocytes, osmotic lysis OD700, 18 h; higher = more signal, called active from +8 up or from −8 down
[17] = S6 kinase pathway phospho-S6 level changes – cell-based, A549, cytoblot, luminescence, serum-stimulated, primary screen (AID 1158); conditions: 5 h, higher = more signal;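 note: serum-stimulated A549 lung adenocarcinoma cells; signal is phosphorylated S6 detected by cytoblot immunostaining with HRP secondary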
[18] = molecular target: NADPH oxidase 2 (Homo sapiens) (UniProt P04839); assay: compounds shifting NOX2 Amplex Red fluorescence – cell-based, HEK293-NOX2, PMA-stimulated, NOX inhibitor project, primary screen (AID 1159); conditions: 45 min, higher = more signal, called active from +8 up or from −8 down; note: test concentration not given here
NADPH oxidase 2 (Homo sapiens), sequence (P04839 whole entry, looked up): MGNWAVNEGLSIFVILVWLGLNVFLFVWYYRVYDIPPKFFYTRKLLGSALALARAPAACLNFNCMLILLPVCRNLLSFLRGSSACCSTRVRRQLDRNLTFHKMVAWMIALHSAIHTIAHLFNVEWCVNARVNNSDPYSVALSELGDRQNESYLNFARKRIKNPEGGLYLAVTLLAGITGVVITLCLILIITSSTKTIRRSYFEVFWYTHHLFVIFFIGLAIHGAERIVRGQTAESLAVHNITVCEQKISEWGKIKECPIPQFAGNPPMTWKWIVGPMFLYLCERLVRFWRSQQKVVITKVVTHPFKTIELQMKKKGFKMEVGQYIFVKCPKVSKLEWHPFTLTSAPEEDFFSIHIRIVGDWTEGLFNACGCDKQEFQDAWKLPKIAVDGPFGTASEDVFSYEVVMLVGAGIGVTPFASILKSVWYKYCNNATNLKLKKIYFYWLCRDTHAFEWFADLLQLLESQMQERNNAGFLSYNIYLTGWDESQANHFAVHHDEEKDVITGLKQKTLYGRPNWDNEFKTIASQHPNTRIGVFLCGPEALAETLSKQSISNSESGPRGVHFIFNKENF

[19] = molecular target: NADPH oxidase 4 (Homo sapiens) (UniProt Q9NPH5); assay: compounds shifting NOX4 Amplex Red fluorescence – cell-based, HEK293-NOX4, tetracycline-induced, NOX inhibitor project, primary screen (AID 1160); conditions: HEK293-NOX4, Amplex Red H2O2 fluorescence, 45 min; higher = more signal, called active from +8 up or from −8 down
NADPH oxidase 4 (Homo sapiens), sequence (Q9NPH5 whole entry, looked up): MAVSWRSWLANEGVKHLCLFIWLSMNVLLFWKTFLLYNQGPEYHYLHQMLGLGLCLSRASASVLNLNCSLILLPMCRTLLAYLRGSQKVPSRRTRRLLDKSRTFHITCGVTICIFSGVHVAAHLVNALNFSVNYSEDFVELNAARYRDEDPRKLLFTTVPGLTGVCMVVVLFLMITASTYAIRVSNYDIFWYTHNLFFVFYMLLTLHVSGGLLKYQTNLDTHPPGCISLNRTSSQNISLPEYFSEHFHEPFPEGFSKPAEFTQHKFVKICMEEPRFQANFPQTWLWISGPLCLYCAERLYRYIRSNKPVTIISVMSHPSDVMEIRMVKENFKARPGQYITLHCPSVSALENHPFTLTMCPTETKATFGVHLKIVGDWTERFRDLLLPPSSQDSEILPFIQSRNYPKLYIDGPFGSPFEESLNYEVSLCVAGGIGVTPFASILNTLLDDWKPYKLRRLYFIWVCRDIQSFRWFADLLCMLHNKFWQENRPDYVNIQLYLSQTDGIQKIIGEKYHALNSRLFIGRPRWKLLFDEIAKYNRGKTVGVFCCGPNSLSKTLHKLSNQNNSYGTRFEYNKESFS

[20] = molecular target: NADPH oxidase 5 (Homo sapiens) (UniProt Q96PH1); assay: compounds shifting NOX5 Amplex Red fluorescence – cell-based, HEK293-NOX5, NOX inhibitor project, primary screen (AID 1161); conditions: HEK293-NOX5, ionomycin, 45 min, higher = more signal
NADPH oxidase 5 (Homo sapiens), sequence (Q96PH1 whole entry, looked up): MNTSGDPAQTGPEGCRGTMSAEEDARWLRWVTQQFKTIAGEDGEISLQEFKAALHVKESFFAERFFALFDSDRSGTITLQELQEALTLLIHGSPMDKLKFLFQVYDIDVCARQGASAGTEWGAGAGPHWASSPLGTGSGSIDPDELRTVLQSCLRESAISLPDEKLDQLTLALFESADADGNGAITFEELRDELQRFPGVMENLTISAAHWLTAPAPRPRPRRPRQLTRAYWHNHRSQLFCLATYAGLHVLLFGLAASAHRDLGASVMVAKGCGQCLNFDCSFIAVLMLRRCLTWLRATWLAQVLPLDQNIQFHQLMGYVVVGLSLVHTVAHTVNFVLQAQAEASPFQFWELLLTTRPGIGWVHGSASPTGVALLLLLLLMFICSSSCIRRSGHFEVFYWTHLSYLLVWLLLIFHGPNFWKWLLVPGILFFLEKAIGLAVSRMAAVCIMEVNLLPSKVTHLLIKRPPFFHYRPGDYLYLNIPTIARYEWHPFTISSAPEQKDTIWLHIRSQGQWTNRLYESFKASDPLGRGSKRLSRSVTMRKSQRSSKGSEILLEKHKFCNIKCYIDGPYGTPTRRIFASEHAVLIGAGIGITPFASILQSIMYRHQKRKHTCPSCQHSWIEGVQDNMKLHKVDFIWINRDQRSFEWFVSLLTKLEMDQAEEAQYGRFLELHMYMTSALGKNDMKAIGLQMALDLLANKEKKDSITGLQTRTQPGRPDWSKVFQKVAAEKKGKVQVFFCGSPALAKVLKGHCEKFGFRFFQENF

## CN1C(=O)C2C=CC(C(O)C=Cc3ccc([N+](=O)[O-])cc3)N(N3CCCCC3)C2C1=O (stereo not given)
[1]
  composite z-score: 1.32
[2]
  z-score: 0.795 (inactive)
[3]
  z-score: 0.287 (inactive)
[4]
  z-score: -0.519 (inactive)
[5]
  z-score: 0.855 (inactive)
[6]
  composite z-score: 2.09
[7]
  composite z-score: 1.22
[8]
  composite z-score: 0.704
[9]
  composite z-score: 0.451
[10]
  composite z-score: 0.909
[11]
  z-score: -1.54 (inactive)
[12]
  composite z-score: 1.11
[13]
  z-score: 2.72 (inactive)
[14]
  z-score: 0.962 (inactive)
[15]
  z-score: 0.714 (inactive)
[16]
  z-score: 1.02 (inactive)
[17]
  z-score: -0.9
[18]
  z-score: -0.542 (inactive)
[19]
  z-score: -0.397 (inactive)
[20]
  z-score: -1.25

## C=C(/C(=C/C[C@@H](OC(=O)c1ccncc1)c1ccc(CO)o1)c1cc(C(=O)OC)ccc1OC)C(C)C
[1]
  composite z-score: 0.569
[2]
  z-score: -0.82 (inactive)
[3]
  z-score: -0.0553 (inactive)
[4]
  z-score: 8.87 (active)
[5]
  z-score: 3.69 (inactive)
[6]
  composite z-score: 0.229
[7]
  composite z-score: 0.0633
[8]
  composite z-score: 1.24
[9]
  composite z-score: 0.946
[10]
  composite z-score: 1.2
[11]
  z-score: 0.694 (inactive)
[12]
  composite z-score: 0.107
[13]
  z-score: 6.4 (inactive)
[14]
  z-score: 1.47 (inactive)
[15]
  z-score: 2.63 (inactive)
[16]
  z-score: 0.529 (inactive)
[17]
  z-score: 0.57
[18]
  z-score: -0.0543 (inactive)
[19]
  z-score: -0.699 (inactive)
[20]
  z-score: -0.86

## CCCC[C@@H]1C[C@H]1[C@@H](NC(=O)c1ccco1)c1ccccc1
[1]
  composite z-score: -0.609
[2]
  z-score: -2.87 (inactive)
[3]
  z-score: 0.0548 (inactive)
[4]
  z-score: 0.783 (inactive)
[5]
  z-score: -0.787 (inactive)
[6]
  composite z-score: -1.27
[7]
  composite z-score: -0.258
[8]
  composite z-score: -3.91
[9]
  composite z-score: -1.3
[10]
  composite z-score: -1.88
[11]
  z-score: -2.76 (inactive)
[12]
  composite z-score: -0.168
[13]
  z-score: 4.64 (inactive)
[14]
  z-score: 1.16 (inactive)
[15]
  z-score: 0.747 (inactive)
[16]
  z-score: 0.545 (inactive)
[17]
  z-score: -0.446
[18]
  z-score: -1.42 (inactive)
[19]
  z-score: -2.53 (inactive)
[20]
  z-score: 0.195

## C#C[C@H]1Oc2ccccc2S(=O)(=O)N2CCC[C@@H]12
[1]
  composite z-score: -0.0713
[2]
  z-score: -0.0352 (inactive)
[3]
  z-score: -0.0287 (inactive)
[4]
  z-score: 0.126 (inactive)
[5]
  z-score: 1.3 (inactive)
[6]
  composite z-score: -0.14
[7]
  composite z-score: -0.278
[8]
  composite z-score: 0.461
[9]
  composite z-score: 0.512
[10]
  composite z-score: 1.63
[11]
  z-score: -0.789 (inactive)
[12]
  composite z-score: -0.106
[13]
  z-score: 0.264 (inactive)
[14]
  z-score: 0.276 (inactive)
[15]
  z-score: 0.0691 (inactive)
[16]
  z-score: 0.0594 (inactive)
[17]
  z-score: 0.213
[18]
  z-score: 0.281 (inactive)
[19]
  z-score: -1.29 (inactive)
[20]
  z-score: -0.494
